Source: paper PMC4336329 (PLoS ONE, 2015)
Hit rate of the full screen: of about 310,000 compounds, about 14,000 (4.5%) showed an effect of 50% or more. The effect is printed as a negative number. This is one part of a sample in which strong results are shown more often than they occur.
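Note: peak tail current of the secondary pulse compared with the same well before compound.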

What follows are compounds tested against human ether-à-go-go-related gene (hERG) potassium channel (human, UniProt Q12809) (assay: primary screen, population patch clamp on CHO cells stably expressing hERG; higher = less effect of the substance).
Sequence of human ether-à-go-go-related gene (hERG) potassium channel (Q12809 whole entry, looked up): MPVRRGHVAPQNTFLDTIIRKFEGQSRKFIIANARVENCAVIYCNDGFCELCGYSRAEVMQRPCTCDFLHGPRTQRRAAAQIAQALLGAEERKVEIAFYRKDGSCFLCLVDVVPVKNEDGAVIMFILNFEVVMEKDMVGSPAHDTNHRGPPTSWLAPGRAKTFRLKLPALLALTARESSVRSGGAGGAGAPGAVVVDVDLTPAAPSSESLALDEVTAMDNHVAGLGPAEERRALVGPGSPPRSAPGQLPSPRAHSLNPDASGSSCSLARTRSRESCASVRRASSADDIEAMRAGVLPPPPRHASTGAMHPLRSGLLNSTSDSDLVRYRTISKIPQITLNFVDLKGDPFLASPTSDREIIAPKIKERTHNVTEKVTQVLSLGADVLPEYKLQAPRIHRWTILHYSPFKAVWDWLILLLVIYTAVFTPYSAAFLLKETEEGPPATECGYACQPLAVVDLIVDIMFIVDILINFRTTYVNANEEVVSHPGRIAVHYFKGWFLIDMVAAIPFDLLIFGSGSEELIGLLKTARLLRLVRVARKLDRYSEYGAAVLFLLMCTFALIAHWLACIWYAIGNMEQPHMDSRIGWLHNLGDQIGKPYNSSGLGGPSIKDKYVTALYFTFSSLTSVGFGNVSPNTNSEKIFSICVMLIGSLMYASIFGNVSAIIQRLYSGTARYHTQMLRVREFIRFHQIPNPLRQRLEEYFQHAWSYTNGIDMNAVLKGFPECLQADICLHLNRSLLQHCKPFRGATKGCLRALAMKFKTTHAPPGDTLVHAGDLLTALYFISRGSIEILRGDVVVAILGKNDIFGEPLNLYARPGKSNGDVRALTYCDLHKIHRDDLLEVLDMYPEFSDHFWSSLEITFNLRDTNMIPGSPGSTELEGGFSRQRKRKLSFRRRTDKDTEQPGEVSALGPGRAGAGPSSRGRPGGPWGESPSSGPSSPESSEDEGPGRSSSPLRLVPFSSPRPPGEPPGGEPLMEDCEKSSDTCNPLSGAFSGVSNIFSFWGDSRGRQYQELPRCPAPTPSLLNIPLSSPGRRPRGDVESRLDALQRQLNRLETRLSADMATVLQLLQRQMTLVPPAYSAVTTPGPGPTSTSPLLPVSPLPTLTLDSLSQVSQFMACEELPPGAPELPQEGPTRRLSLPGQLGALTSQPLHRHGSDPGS
COc1cccc(N2CCN(Cc3nc4ccccc4c(=O)[nH]3)CC2)c1 was tested, and the “hERG current change (%, negative = inhibition) at 10uM” value was -18.9%.
With Cc1nn(CC(=O)NCCCN2CCN(C)CC2)c(=O)c2cc(-c3ccccc3)nn12 the “hERG current change (%, negative = inhibition) at 10uM” value was 0.586%.
O=C(CNC(=S)N(CCCN1CCOCC1)Cc1cccs1)NC1CCCCCCC1 was tested, and the “hERG current change (%, negative = inhibition) at 10uM” value was -61.1%.
In the case of CCC(=O)N(CCCN(C)C)c1nc(-c2cc(OC)ccc2OC)cs1.Cl, the “hERG current change (%, negative = inhibition) at 10uM” value is reported as -37.3%.
For CN(CC1CCCN(CCc2ccc(Cl)cc2)C1)C(=O)c1ccc2nc[nH]c2c1 (stereo not drawn), the “hERG current change (%, negative = inhibition) at 10uM” value was -34.1%.
In the case of COc1ccc(NC(=O)C(CC(=O)O)Cc2ccc(Cl)cc2)cc1 (stereo not drawn), the “hERG current change (%, negative = inhibition) at 10uM” value is reported as 11.9%.
For CCCCCCN1CC(=O)N2[C@@H](Cc3c([nH]c4ccccc34)C2(C)C)C1=O, the “hERG current change (%, negative = inhibition) at 10uM” value was 13.9%.
In the case of Cc1cc(O)cc(O)c1C=NCc1ccco1, the “hERG current change (%, negative = inhibition) at 10uM” value is reported as -8.53%.
For CC(=C/C(=O)O)/C(=C/c1ccccc1)C(=O)O, the “hERG current change (%, negative = inhibition) at 10uM” value was 15.6%.
With Cn1c(=O)c(-c2cc(Br)ccc2N)nc2ccccc21 the “hERG current change (%, negative = inhibition) at 10uM” value was -29.3%.
COc1cccc(CN2CCN(CCCc3ccccc3)C(CCO)C2)c1O (stereo not drawn) was tested, and the “hERG current change (%, negative = inhibition) at 10uM” value was -72.4%.
COc1cccc(NC(=O)CN(c2ccc3c(c2)OCO3)S(C)(=O)=O)c1 was tested, and the “hERG current change (%, negative = inhibition) at 10uM” value was 3.07%.
In the case of COc1ccc(C(=O)COC(=O)Cc2n[nH]c(=O)c3ccccc23)c(OC)c1, the “hERG current change (%, negative = inhibition) at 10uM” value is reported as 16.7%.
C=CCOc1c(CNc2ccc(S(N)(=O)=O)cc2)cccc1OC was tested, and the “hERG current change (%, negative = inhibition) at 10uM” value was 2.97%.
With CCOc1ccc(NC(=S)NCCCN2CCN(c3ccc(OC)cc3)CC2)cc1 the “hERG current change (%, negative = inhibition) at 10uM” value was -70.7%.
O=C(CCN1CCCC1=O)NC1CCCc2c1cnn2-c1ccc(F)cc1F (stereo not drawn) was tested, and the “hERG current change (%, negative = inhibition) at 10uM” value was -2.54%.
Cn1c(SCCCC(=O)c2ccc(Br)cc2)nnc1-c1ccncc1 was tested, and the “hERG current change (%, negative = inhibition) at 10uM” value was -70.2%.
In the case of CC(C)c1nnc(NC(=O)C2CCCN2S(=O)(=O)c2ccc(Cl)cc2)s1 (stereo not drawn), the “hERG current change (%, negative = inhibition) at 10uM” value is reported as 7.71%.
CC(C)Oc1ccccc1/C=N/NC(=O)C1CC1 was tested, and the “hERG current change (%, negative = inhibition) at 10uM” value was 7.57%.
For CCN(CC)CCCNC(=O)c1cc(-c2ccc3c(c2)OCO3)on1, the “hERG current change (%, negative = inhibition) at 10uM” value was -18.8%.
For S=c1nc(C2CCCCC2)n(-c2ccccc2)[nH]1, the “hERG current change (%, negative = inhibition) at 10uM” value was 15.6%.
For COc1ccccc1-c1cc(C(=O)NCCCN2CCOCC2)no1, the “hERG current change (%, negative = inhibition) at 10uM” value was -28%.
For CN(CC(=O)Nc1ccc(F)c(F)c1F)C(=O)CC1OC(=O)c2ccccc21 (stereo not drawn), the “hERG current change (%, negative = inhibition) at 10uM” value was -27.6%.
For CCOC(=O)N1CCN(C(=O)CCc2ccccc2)CC1, the “hERG current change (%, negative = inhibition) at 10uM” value was 5.12%.
In the case of COc1ccc(NC(=O)/C(C#N)=C\c2ccc(Br)o2)cc1, the “hERG current change (%, negative = inhibition) at 10uM” value is reported as 4.52%.
COC(=O)c1cc(COC(=O)c2nc3nccc(C)n3n2)oc1C was tested, and the “hERG current change (%, negative = inhibition) at 10uM” value was 15.7%.
In the case of Cc1cc(C)c2c(=O)[nH]c(SCC(=O)Nc3ccc(N(C)C)cc3)nc2n1, the “hERG current change (%, negative = inhibition) at 10uM” value is reported as -2.77%.
COC1CCN(C(=O)CC2C(=O)NCCN2CC(C)(C)C)CC1 (stereo not drawn) was tested, and the “hERG current change (%, negative = inhibition) at 10uM” value was 18.5%.
For CCN(CC)CCC(c1ccc(N(C)C)cc1)c1c(O)cc(OC)cc1OC (stereo not drawn), the “hERG current change (%, negative = inhibition) at 10uM” value was -0.431%.
In the case of O=C(c1cc2cc(F)ccc2[nH]1)N1CCN(Cc2ccc3c(c2)OCO3)CC1, the “hERG current change (%, negative = inhibition) at 10uM” value is reported as -0.31%.
For CCOc1cccc2sc(N(CCN(CC)CC)C(=O)c3cccc([N+](=O)[O-])c3)nc12.Cl, the “hERG current change (%, negative = inhibition) at 10uM” value was -75%.
For O=C(COc1ccc(S(=O)(=O)N2CCCCC2)cc1)N1CCN(Cc2ccccc2)CC1, the “hERG current change (%, negative = inhibition) at 10uM” value was -32.5%.
Cc1cc(C[n+]2cc(Br)ccc2N)c2ncccc2c1.[Br-] was tested, and the “hERG current change (%, negative = inhibition) at 10uM” value was -68%.
In the case of O=C(NC(NC(=O)c1c(F)cccc1F)c1ccc([N+](=O)[O-])cc1)c1c(F)cccc1F, the “hERG current change (%, negative = inhibition) at 10uM” value is reported as -43.8%.
For O=C(c1cccs1)N1CCN(S(=O)(=O)c2ccccc2)CC1, the “hERG current change (%, negative = inhibition) at 10uM” value was -6.98%.
For Cc1ccc(CCC(=O)Nc2ccc([N+](=O)[O-])cc2)o1, the “hERG current change (%, negative = inhibition) at 10uM” value was 0.967%.
In the case of O=C(c1cc2ccccc2o1)N1CCCCCC1, the “hERG current change (%, negative = inhibition) at 10uM” value is reported as -5.92%.
With COC(OC)c1ccc(C#N)c(SCc2ccccc2)n1 the “hERG current change (%, negative = inhibition) at 10uM” value was 4.03%.
For C=CCN(CC=C)CCOc1ccc(C)cc1[N+](=O)[O-].O=C(O)C(=O)O, the “hERG current change (%, negative = inhibition) at 10uM” value was -47.3%.
With COc1ccccc1OCCNCC(O)COc1cccc2[nH]c3ccccc3c12 (stereo not drawn) the “hERG current change (%, negative = inhibition) at 10uM” value was -65.6%.
O=C(C1CCCCC1)N1CCC(O)(c2ccc(Cl)cc2)CC1 was tested, and the “hERG current change (%, negative = inhibition) at 10uM” value was -10.7%.
CN1CCN(c2nc3c(c(=O)n(C)c(=O)n3C)n2Cc2cccc(Br)c2)CC1 was tested, and the “hERG current change (%, negative = inhibition) at 10uM” value was -55.1%.
In the case of CN(Cc1ccc(Cl)cc1Cl)C(=O)c1cc(=O)c2ccccc2o1, the “hERG current change (%, negative = inhibition) at 10uM” value is reported as -53.4%.
CCOc1ccccc1OCC(=O)Nc1cc(S(=O)(=O)N2CCCCC2)ccc1OC was tested, and the “hERG current change (%, negative = inhibition) at 10uM” value was -16%.
For COc1ccc(NC2CCCN(C(=O)CCc3scnc3C)C2)cc1 (stereo not drawn), the “hERG current change (%, negative = inhibition) at 10uM” value was 12.2%.
